Assay results published in PMC7862700, “An all-to-all approach to the identification of sequence-specific readers for epigenetic DNA modifications on cytosine”.

Columns and labels:
Test in all cases: DAPPL (digital affinity profiling via proximity ligation, sequencing); 10 mM Tris-HCl pH 7.5, 50 mM NaCl, 1 mM DTT, 4% glycerol, room temperature, 30 min; GST-TFs on glutathione beads, 16-mer random dsDNA library, 0.1% formaldehyde crosslink after washing; high values mean tight binding
Settings in all cases: protein: recombinant; tags: N-terminal GST; dsDNA, one strand shown
FLI1 = molecular target: T1, FLI1 (Homo sapiens, UniProt Q01543 1-452)
T1 sequence: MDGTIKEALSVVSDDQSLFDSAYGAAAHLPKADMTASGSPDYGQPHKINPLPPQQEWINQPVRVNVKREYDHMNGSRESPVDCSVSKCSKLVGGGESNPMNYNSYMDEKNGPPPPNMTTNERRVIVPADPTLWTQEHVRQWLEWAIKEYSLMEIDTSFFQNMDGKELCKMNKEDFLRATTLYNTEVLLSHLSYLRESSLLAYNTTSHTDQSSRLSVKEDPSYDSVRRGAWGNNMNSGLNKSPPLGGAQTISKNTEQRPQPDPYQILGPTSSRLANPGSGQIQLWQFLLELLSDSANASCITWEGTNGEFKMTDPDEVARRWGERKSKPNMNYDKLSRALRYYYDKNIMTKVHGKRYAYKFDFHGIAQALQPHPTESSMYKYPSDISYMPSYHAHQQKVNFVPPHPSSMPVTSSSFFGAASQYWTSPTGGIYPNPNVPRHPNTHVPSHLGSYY
How it was run: (§1)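 Binding signal is defined as a hexamer's read frequency for one factor over its frequency for the tag-only sample. To obtain reads, GST-fused human transcription factors were expressed in yeast, captured on glutathione beads, barcoded with DNA and pooled with that sample. Pools met 200 nmole of a 16-mer random double-stranded DNA library in Tris/NaCl/DTT/glycerol buffer for 30 min at room temperature before washing, 0.1% formaldehyde crosslinking, proximity ligation (BsaI/T4 ligase, 1 h, 37 °C), PCR and Illumina NextSeq500 sequencing.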

ELK1 = molecular target: T2, ELK1 (Homo sapiens, UniProt P19419 1-428)
T2 sequence: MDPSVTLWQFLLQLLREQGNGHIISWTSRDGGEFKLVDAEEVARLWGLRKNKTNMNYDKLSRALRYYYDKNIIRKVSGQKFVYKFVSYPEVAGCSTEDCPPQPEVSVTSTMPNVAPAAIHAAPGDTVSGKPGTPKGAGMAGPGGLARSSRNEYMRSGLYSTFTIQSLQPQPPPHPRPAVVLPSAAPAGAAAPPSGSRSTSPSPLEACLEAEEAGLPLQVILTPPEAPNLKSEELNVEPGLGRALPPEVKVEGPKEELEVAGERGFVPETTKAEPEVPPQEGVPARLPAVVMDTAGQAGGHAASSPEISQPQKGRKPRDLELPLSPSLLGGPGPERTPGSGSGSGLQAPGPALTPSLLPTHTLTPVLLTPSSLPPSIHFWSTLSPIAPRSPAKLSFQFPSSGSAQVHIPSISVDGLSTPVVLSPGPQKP
How it was run: as §1

GABPA = molecular target: T3, GABPA (Homo sapiens, UniProt Q06546 1-454)
T3 sequence: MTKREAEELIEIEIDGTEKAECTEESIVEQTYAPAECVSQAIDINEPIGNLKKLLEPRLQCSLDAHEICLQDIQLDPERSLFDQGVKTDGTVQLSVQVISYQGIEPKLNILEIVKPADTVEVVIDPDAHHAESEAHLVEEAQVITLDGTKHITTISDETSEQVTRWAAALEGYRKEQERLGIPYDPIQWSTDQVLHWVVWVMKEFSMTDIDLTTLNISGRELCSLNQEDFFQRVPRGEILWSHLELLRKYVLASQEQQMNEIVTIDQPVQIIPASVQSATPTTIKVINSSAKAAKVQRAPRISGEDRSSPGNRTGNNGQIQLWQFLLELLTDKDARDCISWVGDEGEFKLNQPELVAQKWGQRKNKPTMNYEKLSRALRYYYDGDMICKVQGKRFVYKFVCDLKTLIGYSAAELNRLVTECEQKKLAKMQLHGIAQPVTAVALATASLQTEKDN
How it was run: as §1

ERG = molecular target: T4, ERG (Homo sapiens, UniProt P11308 1-479)
T4 sequence: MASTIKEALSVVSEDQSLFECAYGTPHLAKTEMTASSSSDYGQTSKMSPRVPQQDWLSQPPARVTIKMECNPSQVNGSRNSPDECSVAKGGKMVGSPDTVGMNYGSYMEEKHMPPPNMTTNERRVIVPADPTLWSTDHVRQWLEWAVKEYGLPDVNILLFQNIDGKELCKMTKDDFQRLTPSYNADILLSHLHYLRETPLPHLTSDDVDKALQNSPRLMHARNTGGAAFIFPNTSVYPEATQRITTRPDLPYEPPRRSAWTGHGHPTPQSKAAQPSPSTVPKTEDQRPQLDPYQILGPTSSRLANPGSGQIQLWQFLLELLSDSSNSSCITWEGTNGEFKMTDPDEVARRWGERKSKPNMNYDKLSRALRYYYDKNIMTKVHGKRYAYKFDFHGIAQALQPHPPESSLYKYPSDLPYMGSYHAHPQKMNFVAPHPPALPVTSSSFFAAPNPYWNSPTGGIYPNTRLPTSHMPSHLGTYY
How it was run: as §1

ELF1 = ELF1 (Homo sapiens, UniProt P32519 1-619)
Sequence of ELF1 (P32519 whole entry): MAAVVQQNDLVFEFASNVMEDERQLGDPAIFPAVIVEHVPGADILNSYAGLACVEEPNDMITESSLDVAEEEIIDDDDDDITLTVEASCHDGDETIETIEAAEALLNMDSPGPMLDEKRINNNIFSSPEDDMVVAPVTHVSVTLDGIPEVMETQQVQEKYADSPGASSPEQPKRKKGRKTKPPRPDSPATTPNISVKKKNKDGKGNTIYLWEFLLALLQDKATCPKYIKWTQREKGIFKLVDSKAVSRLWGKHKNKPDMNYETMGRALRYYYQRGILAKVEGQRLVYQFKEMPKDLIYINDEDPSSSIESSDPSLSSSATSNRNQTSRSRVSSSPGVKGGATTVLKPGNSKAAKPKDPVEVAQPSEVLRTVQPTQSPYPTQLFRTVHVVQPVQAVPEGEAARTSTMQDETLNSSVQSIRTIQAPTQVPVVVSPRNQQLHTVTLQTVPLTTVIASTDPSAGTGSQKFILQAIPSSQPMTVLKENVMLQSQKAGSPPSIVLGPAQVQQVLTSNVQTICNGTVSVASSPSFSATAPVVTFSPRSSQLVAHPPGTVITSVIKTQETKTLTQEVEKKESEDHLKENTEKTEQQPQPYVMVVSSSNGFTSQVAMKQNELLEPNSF
How it was run: as §1

SPI1 = SPI1 (Homo sapiens, UniProt P17947 1-270)
How it was run: as §1

ELK3 = molecular target: T5, ELK3 (Homo sapiens, UniProt P41970 1-407)
T5 sequence: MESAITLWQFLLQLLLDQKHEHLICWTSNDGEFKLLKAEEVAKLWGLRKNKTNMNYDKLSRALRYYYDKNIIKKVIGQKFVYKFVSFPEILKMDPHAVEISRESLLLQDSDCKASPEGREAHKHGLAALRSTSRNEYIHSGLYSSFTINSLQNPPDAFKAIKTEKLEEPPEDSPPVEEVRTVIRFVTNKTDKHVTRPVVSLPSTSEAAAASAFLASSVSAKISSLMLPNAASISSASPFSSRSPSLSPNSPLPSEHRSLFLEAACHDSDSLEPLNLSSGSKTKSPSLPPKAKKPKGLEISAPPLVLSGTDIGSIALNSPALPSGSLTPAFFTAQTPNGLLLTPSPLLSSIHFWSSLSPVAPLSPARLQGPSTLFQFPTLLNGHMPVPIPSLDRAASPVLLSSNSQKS
How it was run: as §1

FEV = molecular target: T6, FEV (Homo sapiens, UniProt Q99581 1-238)
T6 sequence: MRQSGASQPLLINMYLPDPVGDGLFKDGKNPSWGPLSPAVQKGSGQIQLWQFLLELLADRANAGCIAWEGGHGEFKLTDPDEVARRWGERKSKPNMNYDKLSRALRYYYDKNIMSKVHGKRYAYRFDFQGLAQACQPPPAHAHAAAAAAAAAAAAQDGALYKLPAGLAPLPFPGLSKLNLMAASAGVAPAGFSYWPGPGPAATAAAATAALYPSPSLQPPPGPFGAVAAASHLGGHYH
How it was run: as §1

ETV5 = ETV5 (Homo sapiens, UniProt P41161 1-510)
Sequence of ETV5 (P41161 whole entry): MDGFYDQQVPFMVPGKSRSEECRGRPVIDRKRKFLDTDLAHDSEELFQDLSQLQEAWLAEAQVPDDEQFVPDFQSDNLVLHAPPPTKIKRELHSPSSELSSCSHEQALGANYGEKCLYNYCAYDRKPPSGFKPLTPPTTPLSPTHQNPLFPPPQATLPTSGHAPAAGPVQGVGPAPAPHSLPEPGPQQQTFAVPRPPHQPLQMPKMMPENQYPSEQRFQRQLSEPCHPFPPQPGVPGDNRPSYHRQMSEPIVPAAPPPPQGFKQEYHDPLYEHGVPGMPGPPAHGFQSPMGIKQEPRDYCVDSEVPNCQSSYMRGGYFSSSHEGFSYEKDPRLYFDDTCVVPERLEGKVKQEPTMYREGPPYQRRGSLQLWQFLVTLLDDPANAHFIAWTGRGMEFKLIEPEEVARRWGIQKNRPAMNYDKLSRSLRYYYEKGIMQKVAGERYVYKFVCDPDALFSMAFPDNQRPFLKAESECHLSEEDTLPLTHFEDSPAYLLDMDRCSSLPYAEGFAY
How it was run: as §1

SPIC = molecular target: T7, SPIC (Homo sapiens, UniProt Q8N5J4 1-248)
T7 sequence: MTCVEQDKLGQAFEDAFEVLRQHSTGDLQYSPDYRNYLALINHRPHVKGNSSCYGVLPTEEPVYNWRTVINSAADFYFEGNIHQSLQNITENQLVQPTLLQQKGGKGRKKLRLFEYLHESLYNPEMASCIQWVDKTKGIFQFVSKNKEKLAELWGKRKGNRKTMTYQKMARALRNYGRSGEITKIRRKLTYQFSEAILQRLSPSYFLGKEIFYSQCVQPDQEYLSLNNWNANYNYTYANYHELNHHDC
How it was run: as §1

ELF4 = ELF4 (Homo sapiens, UniProt Q99607 1-663)
Sequence of ELF4 (Q99607 whole entry): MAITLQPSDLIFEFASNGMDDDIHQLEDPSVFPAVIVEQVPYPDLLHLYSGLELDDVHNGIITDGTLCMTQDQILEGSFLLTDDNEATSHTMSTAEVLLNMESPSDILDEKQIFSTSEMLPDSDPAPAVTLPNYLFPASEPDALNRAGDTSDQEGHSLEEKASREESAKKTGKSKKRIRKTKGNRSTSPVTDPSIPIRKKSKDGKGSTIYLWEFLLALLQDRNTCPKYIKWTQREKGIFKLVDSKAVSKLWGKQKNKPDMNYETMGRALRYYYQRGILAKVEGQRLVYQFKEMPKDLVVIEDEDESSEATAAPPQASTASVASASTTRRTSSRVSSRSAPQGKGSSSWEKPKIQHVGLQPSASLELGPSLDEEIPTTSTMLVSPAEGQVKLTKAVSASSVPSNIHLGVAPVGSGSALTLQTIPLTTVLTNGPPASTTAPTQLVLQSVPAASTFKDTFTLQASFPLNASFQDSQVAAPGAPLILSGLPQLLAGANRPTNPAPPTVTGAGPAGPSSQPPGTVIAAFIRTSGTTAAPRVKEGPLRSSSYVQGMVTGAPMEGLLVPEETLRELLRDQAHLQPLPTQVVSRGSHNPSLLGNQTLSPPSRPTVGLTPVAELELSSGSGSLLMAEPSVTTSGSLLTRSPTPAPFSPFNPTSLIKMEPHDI
How it was run: as §1

ELK4 = molecular target: T8, ELK4 (Homo sapiens, UniProt P28324-2 1-405)
T8 sequence: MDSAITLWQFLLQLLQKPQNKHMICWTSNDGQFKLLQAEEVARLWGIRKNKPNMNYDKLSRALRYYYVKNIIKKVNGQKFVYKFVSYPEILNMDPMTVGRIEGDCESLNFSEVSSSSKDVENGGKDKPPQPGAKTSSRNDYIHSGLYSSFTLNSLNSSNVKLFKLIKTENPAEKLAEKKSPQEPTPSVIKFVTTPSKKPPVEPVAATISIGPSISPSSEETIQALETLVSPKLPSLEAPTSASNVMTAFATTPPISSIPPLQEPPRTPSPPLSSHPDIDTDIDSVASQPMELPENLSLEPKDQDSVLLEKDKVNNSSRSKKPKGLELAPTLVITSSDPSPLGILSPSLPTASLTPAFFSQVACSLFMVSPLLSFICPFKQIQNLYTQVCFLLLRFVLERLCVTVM
How it was run: as §1

ETV2 = molecular target: T9, ETV2 (Homo sapiens, UniProt O00321 1-342)
T9 sequence: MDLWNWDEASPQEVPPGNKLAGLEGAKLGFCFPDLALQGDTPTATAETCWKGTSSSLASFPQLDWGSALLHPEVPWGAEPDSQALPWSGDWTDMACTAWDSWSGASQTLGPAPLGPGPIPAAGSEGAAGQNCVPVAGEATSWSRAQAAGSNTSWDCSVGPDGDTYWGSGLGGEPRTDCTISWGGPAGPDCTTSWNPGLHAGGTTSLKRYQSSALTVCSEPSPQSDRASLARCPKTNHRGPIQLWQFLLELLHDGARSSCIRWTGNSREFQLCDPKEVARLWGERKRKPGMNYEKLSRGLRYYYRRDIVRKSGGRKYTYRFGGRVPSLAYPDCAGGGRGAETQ
How it was run: as §1

EHF = molecular target: T10, EHF (Homo sapiens, UniProt Q9NZC4 1-300)
T10 sequence: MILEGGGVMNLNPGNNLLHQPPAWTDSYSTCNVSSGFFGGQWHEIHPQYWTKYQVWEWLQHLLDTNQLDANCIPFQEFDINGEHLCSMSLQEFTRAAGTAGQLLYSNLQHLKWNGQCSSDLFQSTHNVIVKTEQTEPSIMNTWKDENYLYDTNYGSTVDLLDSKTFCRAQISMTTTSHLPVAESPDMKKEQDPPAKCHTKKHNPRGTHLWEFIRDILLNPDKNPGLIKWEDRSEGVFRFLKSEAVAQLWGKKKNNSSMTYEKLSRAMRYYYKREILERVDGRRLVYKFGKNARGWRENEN
How it was run: as §1

SPIB = SPIB (Homo sapiens, UniProt Q01892 1-262)
Sequence of SPIB (Q01892 whole entry): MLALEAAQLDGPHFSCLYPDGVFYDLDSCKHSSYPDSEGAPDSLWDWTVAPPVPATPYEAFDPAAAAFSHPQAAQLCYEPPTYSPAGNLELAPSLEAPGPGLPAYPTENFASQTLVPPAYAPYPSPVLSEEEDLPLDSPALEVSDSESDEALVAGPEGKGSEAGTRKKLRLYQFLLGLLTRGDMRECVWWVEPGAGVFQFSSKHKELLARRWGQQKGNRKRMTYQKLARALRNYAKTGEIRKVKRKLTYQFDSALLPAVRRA
How it was run: as §1

ETV1 = ETV1 (Homo sapiens, UniProt P50549 1-477)
Sequence of ETV1 (P50549 whole entry): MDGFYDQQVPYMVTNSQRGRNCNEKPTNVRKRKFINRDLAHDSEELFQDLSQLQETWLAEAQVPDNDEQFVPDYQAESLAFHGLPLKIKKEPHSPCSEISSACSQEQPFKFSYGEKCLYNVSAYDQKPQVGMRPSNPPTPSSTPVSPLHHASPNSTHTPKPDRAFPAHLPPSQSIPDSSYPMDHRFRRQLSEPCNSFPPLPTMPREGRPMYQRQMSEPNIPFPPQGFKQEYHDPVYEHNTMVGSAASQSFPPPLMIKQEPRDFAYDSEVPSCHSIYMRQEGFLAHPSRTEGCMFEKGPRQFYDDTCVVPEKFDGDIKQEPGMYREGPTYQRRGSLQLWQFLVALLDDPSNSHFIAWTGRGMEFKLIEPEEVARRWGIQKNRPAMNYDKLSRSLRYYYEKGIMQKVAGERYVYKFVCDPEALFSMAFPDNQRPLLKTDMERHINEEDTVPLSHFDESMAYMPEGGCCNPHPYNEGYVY
How it was run: as §1

Sequence: GCTGGC
- binding signal (FLI1): 1.01 fold enrichment (6-mer frequency, TF over GST control)
- binding signal (ELK1): 1.21 fold enrichment (6-mer frequency, TF over GST control)
- binding signal (GABPA): 1.02 fold enrichment (6-mer frequency, TF over GST control)
- binding signal (ERG): 1.01 fold enrichment (6-mer frequency, TF over GST control)
- binding signal (ELF1): 1.11 fold enrichment (6-mer frequency, TF over GST control)
- binding signal (SPI1): 1 fold enrichment (6-mer frequency, TF over GST control)
- binding signal (ELK3): 1.03 fold enrichment (6-mer frequency, TF over GST control)
- binding signal (FEV): 1.06 fold enrichment (6-mer frequency, TF over GST control)
- binding signal (ETV5): 1.02 fold enrichment (6-mer frequency, TF over GST control)
- binding signal (SPIC): 1.12 fold enrichment (6-mer frequency, TF over GST control)
- binding signal (ELF4): 1.15 fold enrichment (6-mer frequency, TF over GST control)
- binding signal (ELK4): 1.1 fold enrichment (6-mer frequency, TF over GST control)
- binding signal (ETV2): 1.07 fold enrichment (6-mer frequency, TF over GST control)

Sequence: ACGCAC
- binding signal (FLI1): 1.06 fold enrichment (6-mer frequency, TF over GST control)
- binding signal (ELK1): 1.09 fold enrichment (6-mer frequency, TF over GST control)
- binding signal (GABPA): 1.04 fold enrichment (6-mer frequency, TF over GST control)
- binding signal (ERG): 1.02 fold enrichment (6-mer frequency, TF over GST control)
- binding signal (ELF1): 1.06 fold enrichment (6-mer frequency, TF over GST control)
- binding signal (EHF): 1.03 fold enrichment (6-mer frequency, TF over GST control)
- binding signal (SPI1): 1.03 fold enrichment (6-mer frequency, TF over GST control)
- binding signal (SPIB): 1.07 fold enrichment (6-mer frequency, TF over GST control)
- binding signal (ELK3): 1.09 fold enrichment (6-mer frequency, TF over GST control)
- binding signal (FEV): 1.05 fold enrichment (6-mer frequency, TF over GST control)
- binding signal (ETV5): 1.09 fold enrichment (6-mer frequency, TF over GST control)
- binding signal (SPIC): 1.01 fold enrichment (6-mer frequency, TF over GST control)
- binding signal (ELF4): 1.05 fold enrichment (6-mer frequency, TF over GST control)
- binding signal (ELK4): 1.06 fold enrichment (6-mer frequency, TF over GST control)
- binding signal (ETV2): 1.22 fold enrichment (6-mer frequency, TF over GST control)
- binding signal (ETV1): 1.1 fold enrichment (6-mer frequency, TF over GST control)

Sequence: CGTATG
- binding signal (FLI1): 1.1 fold enrichment (6-mer frequency, TF over GST control)
- binding signal (ELK1): 1.1 fold enrichment (6-mer frequency, TF over GST control)
- binding signal (GABPA): 1.08 fold enrichment (6-mer frequency, TF over GST control)
- binding signal (ERG): 1.03 fold enrichment (6-mer frequency, TF over GST control)
- binding signal (ELF1): 1.1 fold enrichment (6-mer frequency, TF over GST control)
- binding signal (EHF): 1.1 fold enrichment (6-mer frequency, TF over GST control)
- binding signal (SPI1): 1.07 fold enrichment (6-mer frequency, TF over GST control)
- binding signal (SPIB): 1.09 fold enrichment (6-mer frequency, TF over GST control)
- binding signal (ELK3): 1.13 fold enrichment (6-mer frequency, TF over GST control)
- binding signal (ETV5): 1.09 fold enrichment (6-mer frequency, TF over GST control)
- binding signal (SPIC): 1.07 fold enrichment (6-mer frequency, TF over GST control)
- binding signal (ELF4): 1.04 fold enrichment (6-mer frequency, TF over GST control)
- binding signal (ELK4): 1 fold enrichment (6-mer frequency, TF over GST control)
- binding signal (ETV2): 1.09 fold enrichment (6-mer frequency, TF over GST control)
- binding signal (ETV1): 1.04 fold enrichment (6-mer frequency, TF over GST control)
